# Among all 5,500 compounds or so, about 2,000 (36%) were called active. Another 18% or so got no clear call; they are omitted. Some of the results follow. Unmarked numbers belong to inactive results. Rule as the data show it: active = normalized growth mostly below about 0.91 (no sharp cut-off); inconclusive = no clear call, values can overlap the other calls; inactive = mostly above about 0.92.
# Assay: chemical genetic growth profiling, strain panel (AID 1159580);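 also: tested at 20 µM; growth read once vehicle control cultures reached saturation at 30 °C; 1 = growth at the plate median or of vehicle wells; lower values mean less growth of the strain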
# Conditions: S. cerevisiae deletion strains, growth OD
smiles,measurement,setting,value
N#Cc1c(Br)cnn1Cc1cc(C(F)(F)F)cc(C(F)(F)F)c1,normalized growth,"locus YAR019C, strain CDC15, stronger effect = lower value",0.997
same,normalized growth,"locus YBL105C, strain PKC1, stronger effect = lower value",1
same,normalized growth,"locus YBR135W, strain CKS1, stronger effect = lower value",1.01
same,normalized growth,"locus YBR136W, strain MEC1, stronger effect = lower value",0.995
same,normalized growth,"locus YBR160W, strain CDC28, stronger effect = lower value",0.999
same,normalized growth,"locus YDL017W, strain CDC7, stronger effect = lower value",0.995
same,normalized growth,"locus YDL028C, strain MPS1, stronger effect = lower value",1
same,normalized growth,"locus YDL101C, strain DUN1, stronger effect = lower value",0.988
same,normalized growth,"locus YDL108W, strain KIN28, stronger effect = lower value",0.997
same,normalized growth,"locus YDL132W, strain cdc53, stronger effect = lower value",0.999
same,normalized growth,"locus YDL214C, strain PRR2, stronger effect = lower value",0.863
same,normalized growth,"locus YDR052C, strain DBF4, stronger effect = lower value",0.993
same,normalized growth,"locus YDR054C, strain cdc34, stronger effect = lower value",0.989
same,normalized growth,"locus YDR226W, strain ADK1, stronger effect = lower value",1
same,normalized growth,"locus YDR477W, strain SNF1, stronger effect = lower value",0.939
same,normalized growth,"locus YER123W, strain YCK3, stronger effect = lower value",0.842
same,normalized growth,"locus YER133W, strain GLC7, stronger effect = lower value",0.919
same,normalized growth,"locus YFL009W, strain cdc4, stronger effect = lower value",0.993
same,normalized growth,"locus YFL029C, strain CAK1, stronger effect = lower value",0.998
same,normalized growth,"locus YFR003C, strain YPI1, stronger effect = lower value",1
same,normalized growth,"locus YFR019W, strain FAB1, stronger effect = lower value",0.936
same,normalized growth,"locus YFR028C, strain CDC14, stronger effect = lower value",1
same,normalized growth,"locus YGR040W, strain KSS1, stronger effect = lower value",0.925
same,normalized growth,"locus YGR052W, strain FMP48, stronger effect = lower value",0.946
same,normalized growth,"locus YGR092W, strain DBF2, stronger effect = lower value",0.919
same,normalized growth,"locus YHR030C, strain SLT2, stronger effect = lower value",0.933
same,normalized growth,"locus YHR079C, strain IRE1, stronger effect = lower value",0.93
same,normalized growth,"locus YHR082C, strain KSP1, stronger effect = lower value",0.907
same,normalized growth,"locus YHR205W, strain SCH9, stronger effect = lower value",0.817
same,normalized growth,"locus YIL147C, strain SLN1, stronger effect = lower value",0.99
same,normalized growth,"locus YJL095W, strain BCK1, stronger effect = lower value",0.941
same,normalized growth,"locus YJL128C, strain PBS2, stronger effect = lower value",0.887
same,normalized growth,"locus YJL157C, strain FAR1, stronger effect = lower value",0.909
same,normalized growth,"locus YJR016C, strain ILV3, stronger effect = lower value",0.989
same,normalized growth,"locus YJR066W, strain TOR1 (second series), stronger effect = lower value",0.919
same,normalized growth,"locus YJR066W, strain TOR1, stronger effect = lower value",0.952
same,normalized growth,"locus YKL048C, strain ELM1, stronger effect = lower value",0.957
same,normalized growth,"locus YKL067W, strain YNK1, stronger effect = lower value",0.895
same,normalized growth,"locus YKL101W, strain HSL1, stronger effect = lower value",0.878
same,normalized growth,"locus YKL193C, strain SDS22, stronger effect = lower value",0.996
same,normalized growth,"locus YKL203C, strain TOR2, stronger effect = lower value",1
same,normalized growth,"locus YLR113W, strain HOG1, stronger effect = lower value",0.761 (active)
same,normalized growth,"locus YLR133W, strain CKI1, stronger effect = lower value",0.926
same,normalized growth,"locus YLR403W, strain SFP1, stronger effect = lower value",0.933
same,normalized growth,"locus YML070W, strain DAK1, stronger effect = lower value",0.884
same,normalized growth,"locus YMR001C, strain CDC5, stronger effect = lower value",0.997
same,normalized growth,"locus YMR205C, strain PFK2 (second series), stronger effect = lower value",0.907
same,normalized growth,"locus YMR277W, strain FCP1, stronger effect = lower value",1
same,normalized growth,"locus YNL006W, strain LST8, stronger effect = lower value",0.997
same,normalized growth,"locus YNL020C, strain ARK1, stronger effect = lower value",0.888
same,normalized growth,"locus YNL161W, strain CBK1, stronger effect = lower value",0.994
same,normalized growth,"locus YNL183C, strain NPR1, stronger effect = lower value",0.931
same,normalized growth,"locus YNL207W, strain RIO2, stronger effect = lower value",0.99
same,normalized growth,"locus YNL222W, strain SSU72, stronger effect = lower value",0.996
same,normalized growth,"locus YNL307C, strain MCK1 (second series), stronger effect = lower value",0.903
same,normalized growth,"locus YOL078W, strain AVO1, stronger effect = lower value",0.999
same,normalized growth,"locus YOL136C, strain PFK27, stronger effect = lower value",0.859
same,normalized growth,"locus YOR061W, strain CKA2, stronger effect = lower value",0.867
same,normalized growth,"locus YOR119C, strain RIO1, stronger effect = lower value",0.974
same,normalized growth,"locus YOR231W, strain MKK1, stronger effect = lower value",0.903
same,normalized growth,"locus YOR329C, strain SCD5, stronger effect = lower value",0.991
same,normalized growth,"locus YPL031C, strain PHO85, stronger effect = lower value",0.922
same,normalized growth,"locus YPL153C, strain RAD53, stronger effect = lower value",0.928
same,normalized growth,"locus YPL204W, strain HRR25, stronger effect = lower value",0.943
same,normalized growth,"locus YPL209C, strain IPL1, stronger effect = lower value",1
same,normalized growth,"locus YPL256C, strain CLN2, stronger effect = lower value",0.876
same,normalized growth,"locus YPR025C, strain CCL1, stronger effect = lower value",0.999
same,normalized growth,"locus YPR106W, strain ISR1, stronger effect = lower value",0.983
same,normalized growth,"locus YPR111W, strain DBF20, stronger effect = lower value",0.959
same,normalized growth,"strain NNK1, stronger effect = lower value",0.956
same,normalized growth,"strain TSCII, stronger effect = lower value",0.998

# Source: PubChem BioAssay AID1159580 (chemical genetic matrix, 2015)
